Screens from PubChem.
A selection: hits, their analogues and other compounds. The true share with any hit is near 4%.
EBV LMP1 NFkB: inhibitors of Epstein-Barr LMP1-induced NF-kappaB reporter; LMP1-induced NF-kappaB luciferase reporter cells, luminescence; inhibition, % at 12.5 µM; 350,000 compounds, 0.69% hits; AID 504558; in the data active = inhibition above about 41%
HIF-2a block: inhibitors of HIF-2a. 786-0 RCC cells HIF-2a reporter, luciferase luminescence, overnight. inhibition, % at 18.8 µM. 360,000 compounds, 0.72% hits;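 active = inhibition of the luminescence signal of 40% or more relative to plate controls, in a single-dose primary screen at 18.75 µM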
Peg3 promoter: inhibitors of Peg3 promoter; HeLa PEG-Prom luciferase reporter, luminescence, overnight; inhibition, % at 20 µM; 360,000 compounds, 1.7% hits; AID 588405;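 active = inhibition of at least 50% at 20 µM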
TWEAK-Fn14 inh: blocks TWEAK-Fn14 interaction in a reporter cell assay; TWEAK-stimulated Fn14 reporter cells, luciferase luminescence, 8 h; 360,000 compounds, 2% hits; inhibition, % at 10 µM; AID 1159606; in the data active = inhibition above about 50%
TRPM1 prom inh: MITF TRPM1 promoter inhibition in SK-MEL-5 cells | inhibition, % at 12.5 µM | 330,000 compounds, 0.83% hits | AID 488899 | SK-MEL-5 TRPM1 promoter luciferase, 24 h;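 active = mean inhibition across replicates of 60% or more, whatever share of single replicates reaches that level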
TROY NFkB inh: TROY signaling inhibition. Q293 LMP1-TROYcd NF-kB luciferase reporter, 4 h. inhibition, % at 10 µM. 360,000 compounds, 0.98% hits. AID 1347056;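 active = compounds whose plate-normalised and pattern-corrected inhibition of the luciferase reporter signal at the single screening dose is 50% or more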
Each line names hits and unclear results; the compound was inactive in the other large screens; ! = not confirmed by another sample.

COc1cc(C(=O)O/N=C(\N)c2cccc([N+](=O)[O-])c2)cc(OC)c1OC	TWEAK-Fn14 inh 62
COC1=Nc2ccccc2N2CCN=C12	none (no result: EBV LMP1 NFkB, TRPM1 prom inh)
CC(=O)OCC(=O)[C@@]1(O)CCC2C3CCC4=CC(=O)CCC4(C)C3C(=O)CC21C (stereo not given in full)	none
C[C@@H]1ON(C)[C@H]2C[C@H]3c4[nH]c5ccc(-c6ccc7c(c6)OCO7)cc5c4CCN3C[C@@H]12	TWEAK-Fn14 inh 85 (no result: TRPM1 prom inh)
CCOC(=O)/C=C/C(=O)Nc1ccc(Oc2ccccc2)cc1	Peg3 promoter 53.9, TWEAK-Fn14 inh 70.8
CCOC(=O)/C=C/S(=O)(=O)c1ccc(NC(C)=O)cc1	Peg3 promoter 102.5, TRPM1 prom inh 92.2
Cc1ccc(NC(=O)N2CCc3ccccc32)cc1	TWEAK-Fn14 inh 65
COc1ccc(CNC(=O)c2sc(=O)n(Cc3ccc(-c4ccccc4)cc3)c2C)cc1OC	TWEAK-Fn14 inh 60.6 (no result: EBV LMP1 NFkB, TRPM1 prom inh)
Nc1nc(=S)c2ncn(C3CCCCC3)c2[nH]1	TROY NFkB inh 63.9
Cc1cccc(NC(=O)Nc2ccc(Cl)c(Cl)c2)n1	TWEAK-Fn14 inh 57.6
CCN1CCN(Cc2ccc(NC(=O)c3cc(NC(=O)c4cnnc5ccccc45)cc(OC)c3)cc2C(F)(F)F)CC1	Peg3 promoter 100.2! (no result: TRPM1 prom inh)
O=C(Nc1ccncc1)c1cc(C2CCCCN2C(=O)CCCc2ccccc2)on1 (stereo not given)	none (no result: EBV LMP1 NFkB, TRPM1 prom inh)
COc1ccc(C2CC(c3ccc4ccccc4c3)=NN2C(=O)CN2CCC(C(N)=O)CC2)cc1 (stereo not given)	none
O=C1CCN(S(=O)(=O)c2ccccc2)CCN1CCOCc1cccc(F)c1	none
Cc1ccc(C(=O)N/C(=C\c2cccs2)C(=O)NCCCN2CCOCC2)cc1	none
Cc1cc(N(C)C)ccc1N=Nc1ccc(N)cc1	none
CCCCNCC(O)(c1ccc(Cl)cc1)c1ccc(Cl)cc1	Peg3 promoter 62.6
CCCS(=O)(=O)NC(=O)C1(C)CCCN(C(=O)C(C)(C)Oc2ccc(Cl)cc2)C1 (stereo not given)	none (no result: EBV LMP1 NFkB, TRPM1 prom inh)
COC(=O)Nc1ccc(Oc2ccccc2)cc1	none
O=Cc1ccc(OCc2cccc(C(F)(F)F)c2)cc1O	none
COc1ccccc1C(=O)/C=C/c1ccc(N2CCCCC2)c([N+](=O)[O-])c1	HIF-2a block 43.9, Peg3 promoter 104.5, TWEAK-Fn14 inh 55.2
C=CCN=C1NN=C(c2cc(C)n(CCOC)c2C)CS1	EBV LMP1 NFkB 44.9, HIF-2a block 46.7
CC1=C(C(=O)OCc2ccc3c(c2)OCO3)C(c2ccc(O)c([N+](=O)[O-])c2)NC(=O)N1 (stereo not given)	TWEAK-Fn14 inh 71.0
O=C(N/N=C/c1cn(-c2cccs2)nc1-c1ccccc1)c1ccccc1O	TWEAK-Fn14 inh 91, TROY NFkB inh 62
O=C(NCCC1=CCCCC1)NC12CC3CC(CC(C3)C1)C2	TROY NFkB inh 62.6
Cc1ccc(S(=O)(=O)c2ncccc2N)cc1	none
CC(C)(C)c1ccc(C(=O)NNC(=O)CCc2ccccc2)cc1	none (no result: EBV LMP1 NFkB, TRPM1 prom inh)
CC1=C(C(=O)N2CCOCC2)CC(CC(=O)NC2CCCCC2)C(=O)N1CCCN1CCCC1=O (stereo not given)	none (no result: TRPM1 prom inh)
COc1cc(C(=O)O/N=C(\N)c2ccc([N+](=O)[O-])cc2)cc(OC)c1OC	none
CCCCN(C=O)c1c(CC)nc2c(OCC(=O)c3ccc(F)cc3)cccn12	none (no result: EBV LMP1 NFkB, TRPM1 prom inh)
CC1CCC(C(C)C)C(OC(=O)C[n+]2cc(-c3ccc(Cl)cc3)n3c2CCCCC3)C1 (stereo not given)	TRPM1 prom inh 87
COc1ccc(Nc2sc(C(=O)c3ccc(Cl)cc3)c(N)c2C(=O)Nc2ccccc2OC)cc1	none
COc1ccc(C(=O)OCC(=O)NC(=O)NC2CCCC2)cc1OC	none
O=C(O)C[C@@H](CNC(=O)COc1ccc2ccc(=O)oc2c1)c1ccc(Cl)cc1	none
CCCCN1/C(=C/c2ccc3ccccc3[n+]2CC)Sc2ccccc21	EBV LMP1 NFkB 52.4, TWEAK-Fn14 inh 66.3, TRPM1 prom inh 69.1
CC(C)(C)c1ccc(C(=O)c2c[nH]c(C(=O)O)c2)cc1	TWEAK-Fn14 inh 50.4
COc1ccc(/C=C/C(=O)c2ccc(NC3=NCCCS3)cc2)cc1OC	TWEAK-Fn14 inh 72
CC1CN(c2ncnc3c2cnn3-c2ccc(Cl)cc2)CC(C)O1 (stereo not given)	TROY NFkB inh 55
